From PubChem
uPA surface inh – qHTS for Inhibitors of Cell Surface uPA Generation | cell surface uPA generation assay, qHTS | Potency, µM (series often up to 38.3 µM), most hits filed as inhibitors | 330,000 tested, 0.31% active; active = well fitted inhibition curve with a large enough effect; inconclusive = small, poorly fitted or top-dose-only effect; inactive = no such curve, though single readings can be large or run the other way; tested in mouse RAW 264.7 cells; also: nearly all actives have a fitted effect of over 55% in size
IL1B secr inh – qHTS for Inhibitors of Inflammasome Signaling: IL-1-beta AlphaLISA Primary Screen; THP-1 LPS/ATP IL-1B secretion, AlphaLISA, 16 h; hits give low values; activity change, % at 57.5 µM; 360,000 tested, 4.7% active; AID 743279, 2014; in the data active = activity change below about -50%; inconclusive = mostly about -30% to -49%
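THP-1 cells pretreated 1 hr with compounds (up to 57.5 uM final), then stimulated with LPS (250 ng/mL final) plus ATP (1.25 mM final); secreted IL-1B measured by AlphaLISA after 16 hr, decreased signal indicating inhibition.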
DT40 TDP1 no CPT – qHTS for Inhibitors of human tyrosyl-DNA phosphodiesterase 1 (TDP1): qHTS in cells in absence of CPT; DT40 Tdp1-/- hTDP1 cells, no CPT, ATP luminescence, 48 h; Potency, µM (titrated, usually from 46.2 µM), actives largely listed as inhibitors; 420,000 tested, 15% active; also: nearly all actives have a fitted effect of over 55% in size
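Chicken DT40 Tdp1-/- cells complemented with human TDP1, screened without camptothecin (DMSO vehicle only), 400 cells/well. Compounds pin-transferred, cells incubated at 37 °C for at least 48 hr. Growth read as ATP-dependent luminescence (CellTiter-Glo, 30 min at RT).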
DT40 TDP1 CPT – qHTS for Inhibitors of human tyrosyl-DNA phosphodiesterase 1 (TDP1): qHTS in cells in presence of CPT. chicken DT40 Tdp1-/-;hTDP1 cells + 20 nM CPT, ATP luminescence, 48 h. Potency, µM (titrated, usually from 46.2 µM), actives largely listed as inhibitors. 420,000 tested, 12% active; also: nearly all actives have a fitted effect of over 55% in size
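Cell growth measured by CellTiter-Glo luminescence after a minimum 48 h, 37 C compound exposure with 20 nM CPT in Tdp1-knockout DT40 cells stably expressing hTDP1, seeded 400/well; qHTS titration format.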
HT1080 IDH1KD tx – qHTS for induction of synthetic lethality in tumor cells producing 2HG: qHTS for the HT-1080-IDH1KD cell line | HT-1080 IDH1 knockdown viability, ATP luminescence, 48 h | Potency, µM (highest dose often 46.1 µM), most hits filed as cytotoxic | 360,000 tested, 2% active | AID 686971, 2013
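IDH1KD HT-1080 cells, 750/well, RPMI + 5% FBS; compound pinned after 2 h settling; 48 h, 37 °C; CellTiter-Glo luminescence; % activity normalised to DMSO and no-cell wells; curves fitted, classed by r2 and efficacy.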
HT1080NT lethal – qHTS for induction of synthetic lethality in tumor cells producing 2HG: qHTS for the HT-1080-NT fibrosarcoma cell line; 360,000 tested, 1.6% active; Potency, µM (doses to about 46.1 µM), most hits filed as cytotoxic; HT-1080-NT fibrosarcoma viability, CellTiter-Glo ATP luminescence, 48 h;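 also: NT is the 2HG producing partner of a matched IDH1 knockdown line; nearly all actives have a fitted effect of over 55% in size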
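Luminescent CellTiter-Glo readout after 48 hours of compound exposure at 37 degrees C defined viability of HT-1080-NT cells. Activity was normalized to DMSO wells and cell-free media wells; concentration-response curves were fitted and assigned curve classes.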
Of the large screens only hits and unclear results are named; the others gave an inactive call. Only some compounds are listed: those with a hit (about 19% of all), similar ones and a draw of the others. Unless noted, calls follow the shape of the dose curve; as a rule, active = well fitted curve in the direction sought with a large enough effect; inconclusive = small, poorly fitted or top-dose-only effect, or another doubt; inactive = no such curve, though single readings can be large; an effect the other way counts as inactive or inconclusive.

COc1ccccc1CNC(=O)c1ccc2c(c1)CCN2S(=O)(=O)c1ccc(Cl)cc1	DT40 TDP1 no CPT inconclusive (no result: uPA surface inh, IL1B secr inh, HT1080 IDH1KD tx, HT1080NT lethal)
CCc1nc2ccc(C(=O)NCCCN(C)C)cn2c1N(CC)CCOC	none (no result: uPA surface inh)
C=CCn1c2ccccc2c(=O)c2cc(C#Cc3ccccn3)ccc21	uPA surface inh inconclusive, IL1B secr inh inconclusive, DT40 TDP1 no CPT 18µM, DT40 TDP1 CPT 26µM
COc1ccccc1-n1cnc2c(c1=O)c1nc3ccccc3nc1n2-c1ccc(C)c(C)c1	DT40 TDP1 no CPT 18.4µM
Cc1cccc(N2CCN(c3ccc4cc(S(=O)(=O)N5CCC(C)CC5)ccc4n3)CC2)c1C	none (no result: uPA surface inh, IL1B secr inh, HT1080 IDH1KD tx, HT1080NT lethal)
O=C(CCC1CCCN(Cc2ccc3c(c2)CCO3)C1)NCc1ccc(F)c(F)c1 (stereo not drawn)	none
Cc1ccc(C(=O)Nc2ccc(Nc3ccccc3)cc2)c(Cl)c1	DT40 TDP1 no CPT inconclusive, DT40 TDP1 CPT inconclusive
CCc1nc2ccc(C(=O)NCCCN3CCN(c4ccccc4F)CC3)cc2nc1CC	DT40 TDP1 no CPT 23µM, DT40 TDP1 CPT inconclusive, HT1080 IDH1KD tx inconclusive
CC(C)(C)c1cc(C(F)(F)F)n2ncc(-c3ccccc3)c2n1	DT40 TDP1 no CPT inconclusive
CCN1C=C(C(=O)c2ccccc2)C(=O)CC1	none
CSc1ccccc1OCc1cc(C(=O)NC2CCc3ccccc32)no1 (stereo not drawn)	none
Cc1ccc(C(=O)NN(C)c2nc3ccccc3nc2C(F)(F)F)cc1	DT40 TDP1 no CPT 3.66µM, DT40 TDP1 CPT 4.61µM, HT1080 IDH1KD tx inconclusive, HT1080NT lethal inconclusive
COc1cc(OC)c(C=CC(=O)c2ccccc2O)c(OC)c1	IL1B secr inh -59, DT40 TDP1 no CPT inconclusive, DT40 TDP1 CPT inconclusive, HT1080 IDH1KD tx inconclusive
CC(C)(C)N1C(=O)c2ccccc2NC(=O)N1Cc1ccccc1	none
CC(C)C(C(=O)Nc1ccncc1)c1ccc(Cl)cc1 (stereo not drawn)	uPA surface inh inconclusive, DT40 TDP1 no CPT 16µM, DT40 TDP1 CPT inconclusive, HT1080 IDH1KD tx inconclusive
CCN(C(=O)CSc1cc(C)c2cccc(C)c2n1)C1CCS(=O)(=O)C1 (stereo not drawn)	DT40 TDP1 no CPT inconclusive
CC(C)c1ccc(NC(=O)CCNS(=O)(=O)c2cc(Br)cnc2N)cc1	DT40 TDP1 no CPT inconclusive, DT40 TDP1 CPT 16µM, HT1080 IDH1KD tx inconclusive
Cc1ccccc1NS(=O)(=O)c1ccc2[nH]cc(C(=O)N3CCCC3)c(=O)c2c1	none (no result: uPA surface inh, IL1B secr inh, HT1080 IDH1KD tx, HT1080NT lethal)
Cc1ccc(-c2nnn(CC(=O)N(Cc3cccs3)C(C(=O)NC3CCCCC3)c3ccco3)n2)o1 (stereo not drawn)	DT40 TDP1 no CPT 23µM, DT40 TDP1 CPT 26µM
CC1CN(C(=O)c2ccc(COc3ccc(C(C)C)cc3)o2)CC(C)O1 (stereo not drawn)	uPA surface inh inconclusive, DT40 TDP1 no CPT 21µM, DT40 TDP1 CPT 16µM, HT1080 IDH1KD tx inconclusive, HT1080NT lethal inconclusive
CCOC(=O)C1=CC[C@@H](c2cc(OC)c(OC)c(OC)c2)N(S(=O)(=O)c2ccc(C)cc2)[C@H]1C(=O)OCC	DT40 TDP1 no CPT inconclusive, DT40 TDP1 CPT 26µM
C=CCn1cc(/C=N/Nc2nc3ccccc3[nH]2)c2ccccc21	IL1B secr inh -95, DT40 TDP1 no CPT inconclusive, DT40 TDP1 CPT inconclusive, HT1080 IDH1KD tx 16µM, HT1080NT lethal 21µM
COc1ccc(CCNc2nc(-c3ccc(C)cc3)cc(C(F)F)n2)cc1OC	none (no result: uPA surface inh, IL1B secr inh, HT1080 IDH1KD tx, HT1080NT lethal)
CCOC(=O)C(CC)n1nc(C)n2c(cc3sccc32)c1=O (stereo not drawn)	DT40 TDP1 no CPT 11.6µM, DT40 TDP1 CPT 11.6µM
O=C(O)CCc1ccc(-c2ccc(Cl)cc2)o1	none
COc1ccc(COc2cc(-c3cccc(OC)c3)nc3ccc(NC(=O)c4ccc(Cl)cc4)cc23)cc1	uPA surface inh inconclusive, DT40 TDP1 no CPT 16µM, DT40 TDP1 CPT inconclusive, HT1080 IDH1KD tx inconclusive, HT1080NT lethal inconclusive
CC1=C(C(=O)N(C)C)CC(CC(=O)NCc2cccs2)C(=O)N1CCCN1CCCC1=O (stereo not drawn)	none (no result: uPA surface inh)
Cc1ccc2c(c1)c1c(c(=O)n(-c3cccc(Cl)c3)c(=O)n1CC(=O)N1CCCC1)n2C	DT40 TDP1 CPT inconclusive (no result: uPA surface inh, IL1B secr inh, HT1080 IDH1KD tx, HT1080NT lethal)
COc1cc(CCC(=O)OCC(=O)Nc2cc(S(=O)(=O)N3CCOCC3)ccc2Cl)cc(OC)c1OC	none
CN(Cc1ccccc1)c1ccc(C(CC(N)=O)NC(=O)c2ccccc2)cc1[N+](=O)[O-] (stereo not drawn)	DT40 TDP1 no CPT 16.4µM, DT40 TDP1 CPT 23.1µM
COc1cc(C(=O)NCC(c2cccnc2)N2CCN(c3ccc(F)cc3)CC2)cc(OC)c1OC (stereo not drawn)	DT40 TDP1 no CPT 20.6µM, DT40 TDP1 CPT inconclusive
COC(=O)c1cc(C)nc(Nc2nc(C(N)Cc3ccc(F)cc3)cs2)n1 (stereo not drawn)	DT40 TDP1 CPT inconclusive (no result: uPA surface inh)
CC(=O)Nc1ccc(S(=O)(=O)N2CCC(C(=O)O)(c3ccccc3)CC2)cc1	none
Cc1ccc(S(=O)(=O)CCC(=O)N(CCN2CCOCC2)c2nc3ccccc3s2)cc1	DT40 TDP1 no CPT 16.4µM, DT40 TDP1 CPT 20.6µM
CCc1ccc(OCCNc2cc(N3CCNC(C)C3)ccc2[N+](=O)[O-])cc1 (stereo not drawn)	uPA surface inh inconclusive, IL1B secr inh -67.1, DT40 TDP1 no CPT inconclusive, DT40 TDP1 CPT 23.1µM, HT1080 IDH1KD tx inconclusive, HT1080NT lethal inconclusive
